Sampled rows, rich in hits. Any-hit rate of the full collection: about 8%.
HCV inhibitor: blocks hepatitis C virus. AID 651820. 3.4% of 340,000 active. Huh7.5.1 HCVcc-Cre infection, luciferase reporter, 44 h. Potency, µM (highest dose often 41.8 µM), hits mostly inhibitors; active = well fitted inhibition curve with a large enough effect; inconclusive = small, poorly fitted or top-dose-only effect, or another doubt; inactive = no such curve, though single readings can be large or run the other way
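Compounds are dispensed onto cells plated 4 h earlier at 1,000 per well, with HCVcc-Cre virus (about 0.5 moi) added next. Following 44 h of culture, luminescent signal is measured for 15 sec after 15 min with substrate at room temperature.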
SARS PLpro yeast: blocks SARS-CoV papain-like protease in a yeast assay; Potency, µM (top dose mostly 32.9 µM), most hits filed as activators; AID 485353; S. cerevisiae expressing SARS-CoV PLpro, growth rescue; 0.19% of 330,000 active; calls by dose curve; also: nearly all actives have a fitted effect of over 55% in size
LASV entry inh: inhibitors of Lassa virus binding or cell entry | Lassa virus pseudotype entry inhibition, cell reporter | Potency, µM (titrated, usually from 37.9 µM), most hits filed as inhibitors | 1.2% of 300,000 active; calls by dose curve; tested in HEK293 cells; also: nearly all actives have a fitted effect of over 50% in size
FMDV inh: blocks foot and mouth disease virus; FMDV antiviral cell-based qHTS; Potency, µM (doses to about 57.9 µM), hits mostly inhibitors; 1.2% of 410,000 active; calls by dose curve; tested in HEK293T cells; also: read-out not given here; nearly all actives have a fitted effect of over 45% in size
MARV entry inh: Marburg virus entry inhibition; Potency, µM (highest dose often 37.8 µM), most hits filed as inhibitors; Marburg virus pseudotyped entry inhibition, cell reporter; 1.8% of 300,000 active; calls by dose curve; tested in HEK293 cells
HCMV antiviral: human cytomegalovirus inhibition; HFF cells, HCMV-luciferase reporter, 72 h; stronger effect = lower value; 4.5% of 410,000 active; AID 1259415; activity change, negative = inhibition, % at 57.5 µM; in the data active = activity change below about -60%; inconclusive = no clear call, values can overlap the other calls; inactive = above about -39%
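Compounds were evaluated in HFFs infected with an HCMV luciferase reporter virus (MOI 1 PFU/cell). Luciferase in lysates collected 72 h post infection served as the replication measure.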
Hits are given with their value; - = inactive; ? = inconclusive; . = not tested or not shown; ! = not active in a repeat.

SMILES	HCV inhibitor	SARS PLpro yeast	LASV entry inh	FMDV inh	MARV entry inh	HCMV antiviral
COc1ccc(-n2nc3c(c2NC(=O)CCl)CSC3)cc1	-	-	?	31.6µM	?	-
NS(=O)(=O)c1ccc(NC(NC(=O)c2cccnc2)C(Cl)(Cl)Cl)cc1 (stereo not given)	-	-	.	-	.	-
O=C(Nc1ccc(N2CCCCC2)cc1)c1ccc(F)cc1F	-	-	10µM	-	?	-
CC(=O)C1=C(c2ccc(F)cc2)N(C(C)=O)n2c(nnc2C2CCCCC2)S1	.	.	-	?	.	-
Cc1nc2ccccn2c1-c1csc(Nc2cccc(O)c2)n1	0.891µM	-	?	?	?	?
CC[C@@H](C)[C@H](NC(=O)OC(C)(C)C)c1nnc(S(=O)(=O)Cc2cc(C)ccc2C)o1	-	-	10µM	-	?	-
Cc1[nH]n(-c2ccccc2)c(=O)c1C(C[N+](=O)[O-])c1ccc(Br)cc1 (stereo not given)	-	-	?	?	-	-104
COc1cc(CN2CCC3(CCC(CNC(=O)c4cc(C)nn4C)O3)CC2)ccc1F (stereo not given)	.	.	.	-	.	.
CCOCCCNC(=O)c1ccc2c(=O)n(CCc3ccc(OC)c(OC)c3)c(=O)[nH]c2c1	.	.	-	-	.	-
CCOC(=O)c1c(NC(=O)c2cc(-c3ccc(Cl)s3)nc3ccccc23)sc(C(N)=O)c1C	-	-	-	-	-	-
Cc1c(C)c2cccnc2c2ncccc12	3.2µM	-	.	?	.	.
CCC(Oc1ccccc1)C(=O)Nc1ccccc1OCc1cc(=O)n2ccccc2n1 (stereo not given)	.	.	-	-	.	-
COc1ccc(C(=O)c2cc([N+](=O)[O-])ccc2N2CCN(C)CC2)cc1	?	-	-	-	7.1µM	-
O=C(COc1nncc2ccccc12)Nc1ccc(F)c(F)c1	-	-	?	-	-	-101
CCOc1ccc(NC(=O)c2cc(C3CC3)nc3c2cnn3C(C)C)cc1OC	10µM	-	.	-	.	-
CCOC(=O)CCS(=O)(=O)c1nc(-c2ccccc2)cc(C(F)(F)F)n1	10µM	-	12.6µM	20µM	6.31µM	.
C=CCn1cc(CN2CCC(C(=O)Nc3cccc(-c4cccc(F)c4)c3)CC2)c(C)n1	?	-	-	?	?	-
COc1ccc(NC(=O)c2cnc3cc(C)ccn3c2=O)c(OC)c1	.	.	.	-	-	-
CNc1ccccc1C(C)(C)c1cc(-c2cccc(OC)c2)no1	?	-	-	?	?	-83
Cc1cc(C(=O)NCC2CCC3(CCN(Cc4ccc(F)cc4)CC3)O2)n(C)n1 (stereo not given)	.	.	.	-	.	.
Cc1nn(C)cc1CN(C)C(=O)c1nn2c(c1Br)NC(c1cccs1)CC2C(F)(F)F (stereo not given)	-	-	-	-	?	-
Cc1ccc2nc(-c3ccncc3)c(Nc3ccc(C(C)C)cc3)n2c1	.	.	-	?	?	-
Cc1cccc(NC(=O)C2CCCN(S(=O)(=O)c3c(C)noc3/C=C/N(C)C)C2)c1C (stereo not given)	.	.	-	-	-	-
Cc1ccc(NC(=O)COc2cccnc2[N+](=O)[O-])cc1S(=O)(=O)N1CCCCC1	?	-	?	39.8µM	?	-
COc1cc(C2C(C#N)=C(C)NC3=C2C(=O)CC(C)(C)C3)cc(OC)c1O (stereo not given)	-	-	-	-	-	-61
SMILES	HCV inhibitor	SARS PLpro yeast	LASV entry inh	FMDV inh	MARV entry inh	HCMV antiviral
COc1cc(Cl)ccc1NC(=S)N(CCN1CCOCC1)C1CCN(C(C)=O)CC1	-	-	.	-	.	-101
COc1ccc(S(=O)(=O)N2CCc3ccccc32)cc1C(=O)Nc1ccc(C(N)=O)cc1	?	-	.	?	.	-
COc1ccc(C(=O)C2CCCN(Cc3cccn3-c3ccccn3)C2)cc1F (stereo not given)	-	-	?	-	?	-
COCCNC(=O)CSc1nc2cc3c(cc2c(=O)n1CCCC(=O)NCCc1ccc(OC)c(OC)c1)OCO3	-	-	?	-	-	-
COc1cnc(-c2ccccn2)nc1Sc1ccccc1	6.3µM	?	-	-	?	-100
CC(=O)N(C(C)=O)c1ncnc2c1c(-c1ccc(Cl)cc1)nn2C(C)(C)C	?	-	16µM	?	?	?
O=S(=O)(NC1c2cccc3cccc(c23)C1Sc1ncccn1)c1ccc(Cl)cc1 (stereo not given)	?	-	?	-	?	-72
CC1=C(c2ccc(C)c(C)c2)S(=O)(=O)N=C1N1CCC(C(=O)Nc2ccc(Cl)cc2)CC1	.	.	-	-	.	-84.2
COc1ccc(OC)c(Nc2nc(-c3cccs3)cs2)c1	14.1µM	-	-	.	-	-
CCc1ccccc1NC(=O)C(=O)c1cc(C)n(-c2ccccc2F)c1C	.	.	?	-	-	-
COc1ccc(C(=O)NC(Nc2ccccc2)C(Cl)(Cl)Cl)cc1 (stereo not given)	7.94µM	-	-	-	-	?
C=Cc1c(C)/c2[n-]/c1=C\c1[n-]c(c(CC)c1C)/C=c1\[n-]c3c(c1C)C(=O)C(C(=O)[O-])C=3c1[n-]c(c(C)c1CCC(=O)[O-])\C=2.[Cu].[Na+].[Na+] (stereo not given)	.	.	?	.	31µM	.
Cc1ccc(C2=N/C(=C/c3cccs3)C(=O)N2Nc2ccccc2)cc1	11µM	-	-	-	?	-
O=C(Nc1ccc(N2CCCCC2)cc1)c1ccccc1	?	-	7.3µM	.	?	-
O=C1C=CC(=O)c2c(O)c(CO)c(CO)c(O)c21	-	.	-	35µM	?	-
O=[N+]([O-])c1ccc(C(O)CN2CCN(C/C=C/c3ccccc3)CC2)cc1 (stereo not given)	12.6µM	-	-	-	?	-
COc1cccc(C2(CSc3nnc(-c4cc(OC)c(OC)c(OC)c4)o3)OCCO2)c1	?	-	11µM	?	-	-
CN1CCN(CC(O)COC(c2ccccc2)c2ccccc2)CC1 (stereo not given)	15.8µM	-	-	-	?	?
Cc1cccc(NC(=O)CN2C(=O)C(c3ccccc3)=NC23CCC(C)CC3)c1 (stereo not given)	.	.	?	-	?	-61
CCN(CC)CCN(C(=O)c1ccc2c(c1)OCCO2)c1nc2ccc(C)cc2s1	?	-	?	-	?	-
Cc1ccc(-n2c(=O)[nH]c3cc(C(=O)NCc4ccccc4)ccc3c2=O)cc1	.	.	-	-	-	-
Cc1ccc(Nc2nnc(-c3ccc(C)c(S(=O)(=O)N4CCN(C)CC4)c3)c3ccccc23)c(C)c1	.	.	-	-	-	-
O=C(O)CCCCCC[C@@H]1C(=O)NC(=O)N1CC[C@@H](O)C1CCCCC1	.	.	.	.	-	.
COc1cc2c(cc1NC(=O)c1ccncc1)oc1ccccc12	?	-	-	-	-	.
COc1ccc(CNC(=O)Cc2c(C)c3c(cc(C)c4c(C)coc43)oc2=O)cc1	.	.	?	-	-	-
SMILES	HCV inhibitor	SARS PLpro yeast	LASV entry inh	FMDV inh	MARV entry inh	HCMV antiviral
Nc1ccc(N(c2ccccc2)c2ccc(N)cc2)cc1	10µM	-	-	?	?	?
O=C(Nc1cccnc1)c1ccc(Cl)c(S(=O)(=O)N2CCOCC2)c1	-	-	-	-	-	-
CCN(CC)S(=O)(=O)c1cccc(NC(=O)CNc2cccc(S(=O)(=O)N3CCCC3)c2)c1	2.5µM	-	?	-	?	-88
O=C(Nc1cccc(Cl)c1)Nc1nnc(CSCCOc2ccc(Cl)cc2)s1	2.5µM	-	?	?	?	-72
Cc1cc(C(=O)OCc2nnc(-c3ccccc3)o2)c(C)n1-c1ccccc1	14µM	-	?	?	-	-
Cc1c(NC(=O)Cc2ccc(Cl)cc2)cccc1-c1nc2cccnc2s1	.	.	-	-	.	-
COc1ccc(OC)c2c1sc(=NC(=O)c1ccco1)n2C	7.9µM	-	.	-	.	-
Cc1cccc2sc(N(Cc3cccnc3)C(=O)c3cccs3)nc12	.	.	-	-	.	-
CCOC(=O)[C@]12Cc3cc(OC)ccc3[C@H]1N(Cc1ccccc1)C(=O)c1ccccc12	?	.	.	-	.	-

Screening results: PubChem BioAssay, National Center for Advancing Translational Sciences (NCATS)
